Source: PubChem BioAssay
HT1080NT lethal – qHTS for induction of synthetic lethality in tumor cells producing 2HG: qHTS for the HT-1080-NT fibrosarcoma cell line; HT-1080-NT fibrosarcoma viability, CellTiter-Glo ATP luminescence, 48 h; Potency, µM (top dose mostly 46.1 µM), hits mostly cytotoxic; 1.6% of 360,000 active; AID 686970, 2013;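 also: NT is the 2HG producing partner of a matched IDH1 knockdown line; nearly all actives have a fitted effect of over 55% in size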
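Toxicity toward the 2HG-producing NT line was scored as %Activity, normalised to DMSO and no-cell wells, from CellTiter-Glo luminescence after 48 hours' treatment.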
TDP1 cell noCPT – qHTS for Inhibitors of human tyrosyl-DNA phosphodiesterase 1 (TDP1): qHTS in cells in absence of CPT | 15% of 420,000 active | DT40 Tdp1-/- hTDP1 cells, no CPT, ATP luminescence, 48 h | Potency, µM (doses to about 46.2 µM), hits mostly inhibitors | AID 686978, 2013; also: nearly all actives have a fitted effect of over 55% in size
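Luminescent ATP content (CellTiter-Glo) served as the growth readout. Knockout chicken DT40 cells expressing human TDP1 were exposed to compounds without camptothecin for a minimum 48 hr at 37 °C.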
HT1080 IDH1KD tx – qHTS for induction of synthetic lethality in tumor cells producing 2HG: qHTS for the HT-1080-IDH1KD cell line. HT-1080 IDH1 knockdown viability, ATP luminescence, 48 h. 2% of 360,000 active. Potency, µM (top dose mostly 46.1 µM), usual class: cytotoxic. AID 686971, 2013
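Assay cells: HT-1080 with IDH1 knockdown, 750 per well, RPMI/5% FBS. Exposure: 48 h at 37 °C following 2 h pre-incubation. Read: CellTiter-Glo luminescence; fitted concentration-response, curve class assigned.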
IL1B secr inh – qHTS for Inhibitors of Inflammasome Signaling: IL-1-beta AlphaLISA Primary Screen | THP-1 LPS/ATP IL-1B secretion, AlphaLISA, 16 h; stronger effect = lower value | activity change, % at 57.5 µM | 4.7% of 360,000 active; in the data active = activity change below about -50%; inconclusive = mostly about -30% to -49%
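THP-1 cells pretreated 1 hr with compounds (up to 57.5 uM final), then stimulated with LPS (250 ng/mL final) plus ATP (1.25 mM final); secreted IL-1B measured by AlphaLISA after 16 hr, decreased signal indicating inhibition.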
uPA generation – qHTS for Inhibitors of Cell Surface uPA Generation; cell surface uPA generation assay, qHTS; Potency, µM (highest dose often 38.3 µM), most hits filed as inhibitors; 0.31% of 330,000 active; AID 540303, 2011; active = well fitted inhibition curve with a large enough effect; inconclusive = small, poorly fitted or top-dose-only effect; inactive = no such curve, though single readings can be large or run the other way; tested in mouse RAW 264.7 cells; also: nearly all actives have a fitted effect of over 55% in size
TDP1 cell CPT – qHTS for Inhibitors of human tyrosyl-DNA phosphodiesterase 1 (TDP1): qHTS in cells in presence of CPT; Potency, µM (doses to about 46.2 µM), most hits filed as inhibitors; 12% of 420,000 active; chicken DT40 Tdp1-/-;hTDP1 cells + 20 nM CPT, ATP luminescence, 48 h; also: nearly all actives have a fitted effect of over 55% in size
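Cell growth measured by CellTiter-Glo luminescence after a minimum 48 h, 37 C compound exposure with 20 nM CPT in Tdp1-knockout DT40 cells stably expressing hTDP1, seeded 400/well; qHTS titration format.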
Numbers stand for hits; – = inactive; ? = inconclusive; · = no result given; [ ] = another dose, or the depositor's remark. Most compounds without a hit are left out; they make up all but 19% or so of the library. Unless noted, calls follow the shape of the dose curve; as a rule, active = well fitted curve in the direction sought with a large enough effect; inconclusive = small, poorly fitted or top-dose-only effect, or another doubt; inactive = no such curve, though single readings can be large; an effect the other way counts as inactive or inconclusive.

SMILES	HT1080NT lethal	TDP1 cell noCPT	HT1080 IDH1KD tx	IL1B secr inh	uPA generation	TDP1 cell CPT
O=C1CC(N2CCN(Cc3ccc4c(c3)OCO4)CC2)C(=O)N1c1cccc2ccccc12 (stereo not given)	–	–	–	–	–	–
CCOC(=O)c1c(C)oc2nc(C)nc(N3CCN(c4ccccc4)CC3)c12	·	14.6µM	·	·	·	9.2µM
Oc1ccc(N2CCN(c3ccnc4cc(Cl)ccc34)CC2)cc1	–	23µM	–	–	–	?
CC(C)(C)c1ccc(C(=O)NCC(c2ccco2)S(=O)(=O)c2ccccc2)cc1 (stereo not given)	·	23µM	·	·	·	18µM
COc1ccccc1-c1nnc(C2CCN(S(=O)(=O)c3cccc([N+](=O)[O-])c3)CC2)o1	–	21µM	–	–	–	?
CC(=O)N(CC(O)CO)c1c(I)c(C(=O)NCCO)c(I)c(C(=O)NCC(O)CO)c1I (stereo not given)	·	–	·	·	·	–
Oc1ccc(C[C@H]2CN([C@@H](Cc3ccc(O)cc3)CN3CCC[C@@H]3CN3C(=S)NC[C@@H]3Cc3ccccc3)C(=S)N2CCc2ccccc2)cc1	?	10µM	?	?	·	9.2µM
Clc1ccccc1-c1cc2nc(NCc3ccco3)ccn2n1	–	?	–	?	·	?
Cc1oc(-c2ccccc2NC(=O)C2CCC2)nc1CNC(=O)c1c(F)ccc(F)c1F	·	–	·	·	·	–[9.04 µM]
COc1ccc(CN2CC[C@H]3C=CC[C@@H](C(=O)Nc4nccs4)[C@H]3C2=O)cc1OC	·	–	·	·	·	–
COc1ccc(C)cc1S(=O)(=O)N1CCCC(C(=O)N2CCN(c3ccccc3F)CC2)C1 (stereo not given)	–	23µM	–	–	–	?
O=C(/C=C/c1ccc(OC2CSC2)cc1)c1ccc(Cl)cc1	–	?	–	–	–	?
COc1cc(C2c3cc4c(cc3OC(Nc3ccc(C(=O)O)cc3)C2C)OCO4)cc(OC)c1OC (stereo not given)	0.52µM	1.2µM	?	–	–	1.3µM
O=C(CC[C@H]1O[C@@H](n2cnc3c(NC(=O)c4ccccc4)ncnc32)[C@H](O)[C@@H]1O)NCCc1cc2ccccc2[nH]1	–	–	–	?	·	–
Cc1cc(C(N)=O)nn1-c1c(Cl)cc(Cl)cc1Cl	–	–	–	–	–	–
Oc1c(C(c2ccccc2)N2CCCCC2)ccc2ccccc12 (stereo not given)	–	?	–	–	·	18.4µM
CCCCn1nnnc1C(c1cc2ccccc2o1)N1CCN(CC(=O)NC(C)C)CC1 (stereo not given)	–	?	–	–	·	–
COc1ccccc1/C=C/C(=O)Nc1cccnc1Cl	–	–	–	-54.9	–	–
NC(=O)C1CCN(c2nc(-c3cccc(Cl)c3)cs2)CC1	·	·	·	·	–	·
COC(=O)C1=C(N)N(c2ccccc2C(F)(F)F)C2=C(C(=O)CCC2)C1c1ccc2c(c1)OCO2 (stereo not given)	–	?	–	–	–	23.1µM
O=C(c1ccc(Cl)c(S(=O)(=O)N2CCCCCC2)c1)N1CCN(c2ccccc2O)CC1	–	?	–	-68.3	–	?
COC(=O)c1n[nH]n(-c2ccccc2)c1=O	·	–	·	·	·	–
CC(C)Cc1ccc(-c2cc3nc(NCCc4ccc(S(N)(=O)=O)cc4)ccn3n2)cc1	?	12µM	23µM	–	·	23µM
C/C=C(\C)C(=O)NCCN1C2=NC[C@@H](C)N2C[C@@H]1Cc1ccc(OC)cc1	–	–	–	–	–	–
OC(c1ccc(F)cc1)c1nc(-c2cnc3ccccc3c2)cs1 (stereo not given)	–	?	–	–	·	18µM
SMILES	HT1080NT lethal	TDP1 cell noCPT	HT1080 IDH1KD tx	IL1B secr inh	uPA generation	TDP1 cell CPT
CCOC(=O)C(c1ccccc1)C(Nc1ccc(F)cc1)c1ccccn1 (stereo not given)	–	18µM	–	–	–	?
CN(CC(=O)Nc1ccc(Cl)c(C(F)(F)F)c1)C(=O)Cn1cc([N+](=O)[O-])ccc1=O	–	?	–	?	–	?
COc1ccc(CCn2c(C)c(C(C)=O)c(C(C)=O)c2C)cc1OC	–	–	–	–	–	–
Cc1c(CN2CCC(CO)(Cc3cccc(C(F)(F)F)c3)CC2)c2ccccc2n1C	–	16µM	?	-94	–	23µM
Cc1c(Cc2ccc3c(c2)OCO3)sc(NC(=O)c2cccc3ccccc23)c1C(N)=O	?	?	?	–	?	?
COC(=O)c1cc(=O)nc(NNC(C)=O)s1	–	–	–	–	·	–
COc1ccc(C(CCN(Cc2ccc(OC)c(OC)c2)C(C)=O)C(C)C)cc1 (stereo not given)	–	?	–	–	–	18µM
Cc1ccc(-c2cn3c(n2)sc2cc(C(=O)N4CCCCC4)ccc23)cc1	·	16µM	·	·	·	–
COc1ccc(S(=O)(=O)n2c(CCN3CCOCC3)nc3ccccc32)cc1	–	21µM	–	–	–	–
COc1ccccc1N1CCN(C(CNC(=O)c2ccco2)c2cccnc2)CC1 (stereo not given)	–	?	–	–	–	?
COc1ccc(C=Cc2ccc3ccccc3n2)c(OC)c1	–	23µM	?	–	·	–
NCCC[C@H](N)C(=O)O	·	–	·	·	·	–
COC(=O)c1nn(-c2ccc(OC)cc2)c(=O)c2c(N)sc(C)c12	–	16.4µM	–	–	–	23.1µM
Nc1ccc(S(=O)(=O)Nc2ccccc2)cc1	·	–	·	·	·	–
CN(Cc1ccccc1)C(C(=O)NC1CCCCC1)c1ccc(Cl)cc1 (stereo not given)	·	–	·	·	·	–
CCOC(=O)[C@]12CCC=C1N(Cc1cccc3ccccc13)C(=O)[C@H](CC(=O)N1CCCCC1)C2	–	26µM	?	–	·	?
COc1ccc(-c2nnn(Cc3ccccc3)n2)cc1OC	–	–	–	–	–	–
O=C(Nc1ccc(NC(=O)c2cc3ccccc3o2)cc1)c1ccc2c(c1)OCCO2	–	–	–	–	–	–
CCOC(=O)c1c(C)oc2nc(C)nc(N3CCN(c4cccc(C(F)(F)F)c4)CC3)c12	·	5.17µM	·	·	·	9.2µM
CCC1C(=O)NCCN1Cc1ccc2c(c1)CN(Cc1cccc(OC)c1OC)CCO2 (stereo not given)	·	–	·	·	·	0.731µM
CC(=O)c1ccc(NC(=O)c2cnc(N3CCCC3)nc2C)cc1	·	?	·	·	·	–
COc1ccc(N(C(=O)c2ccco2)C(C(=O)NC2CCCCC2)c2cccs2)cc1OC (stereo not given)	–	?	–	–	–	?
